PubChem BioAssay (NCI)
Where “and” joins values, the source holds several entries; their conditions need not be identical. Identical values can stand only once. The panel holds about 83,000 compounds, 20% with a hit somewhere; the sample as a whole holds those more often.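 Activity criterion: percent growth below 10, measured after cells in 96-well plates were exposed to a single compound concentration for 48 hours.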 A number with no mark means an inactive call. Calls of active or inactive are those of the source.

These compounds were tested on SK-MEL-28 melanoma (assay: NCI-60 one-dose screen, 48 h (100 = growth as untreated, 0 = no growth, -100 = all killed)). Conditions: 2.5 µM.
Method: Growth inhibition of the SK-MEL-28 human tumor cell line is measured as a screen for anti-cancer activity. Cells are grown in 96 well plates and exposed to the test compound for 48 hours. Compounds are tested at a single concentration, which is 10^-5 M for most compounds. The reported endpoint is percent growth (GI% or GIPRCNT), where numbers from 0 - 100% represent growth inhibition, and numbers from -100% - 0 represent cell death. For example, a value of 40 represents 60% growth inhibition. A value of 0 means no net growth occurred over the course of the experiment. A value of -40 indicates 40% of cells at the beginning of the experiment died by the end of the experiment. A value of -100 means all cells are dead at the end of the experiment.
NCI-60 Human Tumor Cell Lines Screen was performed using the standard one-dose NCI protocol, which is described in more detail at https://dtp.cancer.gov/discovery_development/nci-60/default.htm.
Compounds with GIPRCNT values below 10 were considered active. Activity score was based on GIPRCNT using the following formula: […]
Score is 0 for GIPRCNT values of 100 or above, 50 for GIPRCNT values of 0, and 100 for GIPRCNT values of -100.

With CC(=O)O[C@H]1C(=O)[C@@]2(C)[C@H]([C@H](OC(=O)c3ccccc3)[C@]3(O)C[C@H](OC(=O)[C@H](O)[C@@H](NC(=O)c4ccccc4)c4ccccc4)C(C)=C1C3(C)C)[C@]1(OC(C)=O)CO[C@@H]1C[C@@H]2O the growth was 71.3%.

Same assay, conditions: 5 µM

Work on CC(=O)O[C@H]1C(=O)[C@@]2(C)[C@H]([C@H](OC(=O)c3ccccc3)[C@]3(O)C[C@H](OC(=O)[C@H](O)[C@@H](NC(=O)c4ccccc4)c4ccccc4)C(C)=C1C3(C)C)[C@]1(OC(C)=O)CO[C@@H]1C[C@@H]2O yielded a growth of 76.6%.

Same assay, conditions: 10 µM

In order of falling growth:
1. O=C(NC(=S)Nc1ccccn1)c1ccccc1  152%
2. O=C1C=CC(=O)N1c1ccc(N2C(=O)C=CC2=O)cc1  135%
3. CCC(C)(c1ccc(O)c(C)c1)c1ccc(O)c(C)c1  133%
4. COc1ccc(N)c2c1C(=O)c1ccccc1C2=O  128%
5. Cc1cc(Cl)ccc1NC(=O)/C(Cl)=C1/Sc2ccccc2NC1=O  125%
6. Cc1c(-c2ccccc2)[nH]c2ccccc12  121%
7. O=Nc1ccc(Nc2ccccc2)cc1  120%
8. O=C1C(Cl)=C(Cl)C(Cl)(Cl)C(Cl)C1(Cl)Cl (stereo not given)  114%
9. CCOC(=O)[C@]1(Br)CC[C@@]1(Br)C(=O)OCC  110%
10. COc1cc(N)ccc1Nc1c2ccccc2nc2ccccc12  107%
11. O=C(O)c1ccccc1.[Ag]  106%
12. COc1ccc(C(C#N)=C2C=CC(=NO)C=C2)cc1  106%
13. NCc1c(O)ccc2ccccc12  105%
14. N#C/C(=C/N1C(=O)/C(=C/c2ccc([N+](=O)[O-])cc2)SC1=S)c1nc2ccccc2s1  105%
15. Cc1cc(N=C2C=CC(=[N+](C)C)C=C2)c(N)cc1N  103%
16. O=[N+]([O-])c1cc(S(=O)(=O)Nc2ccccc2)ccc1Cl  102%
17. CN(CC(=O)O)c1ccc(/C=C/c2ccnc3ccccc23)cc1  100%
18. Cn1ncc2cc3c(Nc4ccc(Cl)cc4)cccc3nc21  95.8%
19. O=C(CNS(=O)(=O)Cc1ccccc1)NNc1ccccc1  94%
20. S=C1SCN(CCc2ccccc2)CN1CCc1ccccc1  92.4%
21. O=S(=O)(c1cc(Cl)ccc1O)c1cc(Cl)ccc1O  87.5%
22. C=C1N(C)c2ccc(Cl)cc2C1(C)C  84.5%
23. CN(C)c1ccc(/C=C/c2ccnc3ccccc23)cc1N  83.8%
24. O=c1[nH]cc(/C=N\Nc2ccccc2)c(=O)[nH]1  81.5%
25. CCC(=O)Oc1ccc(/C=N/NC(N)=S)nc1  79%
26. N#CC(=C1C=CC(=NO)C=C1)c1ccccc1  76.3%
27. CC(=O)O[C@H]1C(=O)[C@@]2(C)[C@H]([C@H](OC(=O)c3ccccc3)[C@]3(O)C[C@H](OC(=O)[C@H](O)[C@@H](NC(=O)c4ccccc4)c4ccccc4)C(C)=C1C3(C)C)[C@]1(OC(C)=O)CO[C@@H]1C[C@@H]2O  75.7%
28. CN(C)CCNc1cccc2sc3ccc(O)cc3c(=O)c12  69.2%
29. Nc1nc(N)c2cc(Sc3ccc4ccccc4c3)ccc2n1  61.7%
30. Cc1cc(C)c(N2C(=O)CC(Sc3ccccc3N)C2=O)c(C)c1 (stereo not given)  60.7%
31. O=C1c2ccccc2CCC1(Br)Br  56.5%
32. ClCCn1c(CCl)nc2ccc(Cl)cc21  42.8%
33. CC[C@@]1(OC(=O)CN(C)C)C(=O)OCc2c1cc1n(c2=O)Cc2cc3c(N)cccc3nc2-1  16.5%

O=C1c2cccc3cc([N+](=O)[O-])cc(c23)C(=O)N1CCN1CCCC1 was tested, and the growth was -36.5% (active).
COc1ccc2oc(-c3ccc(Cl)cc3)c(N3CCN(C)CC3)c2c1 was tested, and the growth was -12.3% (active).
Cc1cc(O)c2c(c1O)C(=O)C13C(=C2O)C(=O)C2C(O)C1C1C(O)C3C(=O)C3=C(O)c4c(O)cc(C)c(O)c4C(=O)C321 (stereo not given) was tested, and the growth was 9.99% (active).
In the case of Cn1c2nc3ccccc3c-2nc2ccccc21, the growth is reported as 113% and 106%.
In the case of S=P(N1CC1)(N1CC1)N1CC1, the growth is reported as 131% and 116%.
